PP1 inh: counter-screen for PP5 inhibitors: inhibitors of human PP1-alpha. P62136. purified PP1alpha, OMFP fluorescence. inhibition, % at 6.7 µM. actives 0.9% (n = 320,000). AID 2235;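 active means inhibition above the mean inhibition of all tested compounds plus 3 SD, computed separately for each screening campaign, cut at about 15% in these data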
Beta apoptosis: blocks beta cell apoptosis. actives 0.8% (n = 300,000). INS-1E cytokine-induced death, ATP luminescence, 48 h; percent of positive-control rescue, neutral wells zero. protection from apoptosis, % (test concentration not listed);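 active means Every replicate reaches about 75%, or at least half do and their mean reaches it too, limit read from the data; inconclusive means At least half of replicates reach the limit but their mean does not; inactive means Under half of replicates reach the limit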;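 further: higher means more ATP so stronger rescue from cytokine killing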
CSC inhib: blocks cancer stem cells; inhibition, % at 7.5 µM; cancer stem cell-like cells viability, luminescence; actives 1.1% (n = 300,000); in the data active means inhibition above about 75%; inconclusive means no clear call, values can overlap the other calls; tested in HMLE shEcad cells
Mdm2 MdmX PPI: disrupts the human Mdm2-MdmX interaction | O15151+Q00987 | SaOS-2 split-luciferase Mdm2/MdmX complementation, luminescence | inhibition, % at 8 µM | actives 3% (n = 330,000) | AID 485346;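 active means inhibition of at least 50% at 8 µM in the primary screen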
Target sequence (O15151 whole entry, looked up): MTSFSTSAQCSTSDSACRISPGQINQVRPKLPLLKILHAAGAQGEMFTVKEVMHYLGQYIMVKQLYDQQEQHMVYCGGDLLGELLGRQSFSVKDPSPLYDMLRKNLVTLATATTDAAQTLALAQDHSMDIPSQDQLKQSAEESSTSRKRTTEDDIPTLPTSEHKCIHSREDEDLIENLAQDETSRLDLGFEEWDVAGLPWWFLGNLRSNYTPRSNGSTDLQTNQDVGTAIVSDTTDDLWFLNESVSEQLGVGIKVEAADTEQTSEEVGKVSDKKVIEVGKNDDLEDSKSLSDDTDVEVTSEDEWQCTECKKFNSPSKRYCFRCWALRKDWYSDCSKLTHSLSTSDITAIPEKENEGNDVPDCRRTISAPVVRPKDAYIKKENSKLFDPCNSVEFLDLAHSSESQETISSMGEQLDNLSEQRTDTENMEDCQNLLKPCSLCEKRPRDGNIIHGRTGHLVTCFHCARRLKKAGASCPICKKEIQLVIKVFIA
Target sequence (Q00987 whole entry, looked up): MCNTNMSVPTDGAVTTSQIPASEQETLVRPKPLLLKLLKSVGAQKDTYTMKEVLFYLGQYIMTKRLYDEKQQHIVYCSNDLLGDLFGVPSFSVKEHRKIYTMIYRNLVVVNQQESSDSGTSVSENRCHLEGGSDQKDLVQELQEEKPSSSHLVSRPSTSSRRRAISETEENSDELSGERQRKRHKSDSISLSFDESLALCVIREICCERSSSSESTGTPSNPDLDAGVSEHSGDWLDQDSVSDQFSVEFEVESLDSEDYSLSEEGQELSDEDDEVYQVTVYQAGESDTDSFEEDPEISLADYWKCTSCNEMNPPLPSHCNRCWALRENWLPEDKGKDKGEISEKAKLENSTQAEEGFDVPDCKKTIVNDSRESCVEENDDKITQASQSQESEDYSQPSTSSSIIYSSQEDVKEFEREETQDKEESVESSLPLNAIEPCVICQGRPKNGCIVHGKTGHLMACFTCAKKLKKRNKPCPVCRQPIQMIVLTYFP
PP5 primary: inhibitors of human protein phosphatase 5 (PP5); P53041; purified PP5c, OMFP substrate fluorescence; inhibition, % at 6.7 µM; actives 0.18% (n = 320,000); AID 1987;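 active means inhibition above the campaign's mean inhibition across all tested compounds plus 3 SD, cut at about 9.5% in these data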
Calb FLC: affects C. albicans growth with fluconazole; C. albicans CaCi-2 (fluconazole-resistant clinical isolate) + fluconazole, Alamar Blue growth, 48 h; growth inhibition, % (test concentration not listed); actives 0.57% (n = 300,000); AID 1979;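 active means growth inhibition above about 58% in most replicates, limit read from the data, passing the limit was not always enough; inconclusive means exactly half the replicates above a set limit; inactive means most replicates below a set limit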;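 further: all wells also contain fluconazole at 8 µg/ml as a sub-toxic cotreatment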
Mdm2-MdmX conf: human Mdm2/MdmX binding inhibition, confirmed. shares compounds with Mdm2 MdmX PPI. luminescent assay. actives 55% (n = 10,000). inhibition, % at 8 µM; in the data active means inhibition above about 40%
Full FLuc ctr: inhibits full-length luciferase, flagging false Mdm2/MdmX hits; shares compounds with Mdm2 MdmX PPI; SaOS-2 full-length luciferase counterscreen, luminescence; actives 77% (n = 6,200); inhibition, % at 8 µM;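 active means mean inhibition at 8 µM reaching about 37%, which flags the compound as non-specific, limit read from the data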;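 further: p53-null SaOS-2 cells with luciferase driven by a doxycycline-inducible promoter; compound on cells about two nights before reading with doxycycline added after day one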
Hits are given with their value; - = inactive; ? = inconclusive; . = no result shown. An excerpt weighted towards active compounds, which were near 4.9% of everything screened.

SMILES	PP1 inh	Beta apoptosis	CSC inhib	Mdm2 MdmX PPI	PP5 primary	Calb FLC	Mdm2-MdmX conf	others
Cc1ccc(NC(=S)N(CCCN2CCCC2)Cc2cccn2Cc2ccc(Cl)cc2)cc1Cl	-	-	144	76	-	-	-	Full FLuc ctr=58
Cc1ccccc1-c1nc(C(=O)NCC2CCCO2)cc2c1[nH]c1ccccc12 (stereo not drawn)	-	-	-	57.4	-	-	-
COc1cc(-c2nnc3sc(C4CCCCC4)nn23)cc(OC)c1OC	-	-	-	57	-	-	-
COc1ccc(-c2nc(NC(=O)c3ccc(OCC(=O)Nc4ccc(F)cc4)c(OC)c3)sc2C)cc1	-	-	-	61	-	-	46	Full FLuc ctr=58
Cc1nc2ncccn2c1-c1csc(Nc2ccccc2)n1	-	-	-	62.0	-	-	-
CC(C)[C@H](NC(=O)c1ccco1)C(=O)N(C)Cc1ccc(C(F)(F)F)cc1	-	-	-	-	-	-	.
COc1ccc(Cn2c(C)nc3c(c(=O)c4ccccc4n3C)c2=O)cc1	-	-	-	-	-	-	.
Cn1cc([C@@H]2C[C@H]3CN(C4CCCC4)C(=O)[C@]34CCCN24)c(-c2ccccc2)n1	-	-	-	-	-	-	.
COc1cc(C)c(C)cc1S(=O)(=O)NC1CC(C)(C)NC(C)(C)C1	-	-	-	-	-	-	.
O=C(NCc1ccc2c(c1)OCO2)C1CCC(=O)N1C1CCCC1 (stereo not drawn)	-	-	-	-	-	-	.
O=C(O)c1[nH]c2ccccc2c1C(c1ccccc1)c1c(C(=O)O)[nH]c2ccccc12	-	.	-	-	-	-	.
COc1ccc2[nH]c3c(c2c1)CCNC3C1CC=C(C)CC1 (stereo not drawn)	-	-	-	67	-	-	61	Full FLuc ctr=57
COc1ccc(C(=O)/C=C2/C(=O)Nc3ccccc32)c(OC)c1	-	-	75	86	-	-	-
COc1ccc(/C=C2\SC(N)=NC2=O)cc1	.	.	.	-	.	-	.
COc1cccc(-n2nnnc2SCC(=O)Nc2ccc3c(c2)OCCO3)c1	-	-	-	79	-	.	-
COc1ccc(NC(=O)c2n[nH]c(=O)c3ccccc23)cc1S(=O)(=O)N1CCCCC1	-	-	-	-	-	-	.
COc1ccc2cc(/C=N/O)c(Cl)nc2c1	-	.	.	-	-	-	.
O=C(c1cccs1)c1no[n+]([O-])c1C(=O)c1cccs1	-	-	-	95	-	-	-
CCOC(=O)C(C)N1C(=O)S/C(=C/c2ccc3c(c2)n(C)c(=O)n3C)C1=O (stereo not drawn)	-	-	-	51	-	-	-
CC(=O)c1ccc(NC(=O)c2ccc(-n3cnnn3)cc2)cc1	.	.	.	-	.	.	.
CCN(CC)S(=O)(=O)c1ccc(N2CCOCC2)c(NC(=O)C2CC2)c1	-	-	-	-	-	-	.
COc1ccc(CC(=O)NNS(=O)(=O)c2ccc(F)cc2)cc1	-	-	.	-	-	-	.
CCNc1nc(NC(C)(C)C)nc(N2CCCCC2)n1	-	-	-	51	-	-	-
Nc1c(C(=O)NCc2ccc(F)cc2)c2nc3ccccc3nc2n1CCCN1CCOCC1	-	-	?	54	-	-	-
Cn1nnnc1Sc1ncnc2scc(-c3cccs3)c12	-	-	-	98	-	.	90	Full FLuc ctr=56
SMILES	PP1 inh	Beta apoptosis	CSC inhib	Mdm2 MdmX PPI	PP5 primary	Calb FLC	Mdm2-MdmX conf	others
COc1cc(-c2cc(C(=O)Nc3ccccc3N3CCOCC3)c3ccccc3n2)cc(OC)c1OC	-	-	-	-	-	-	.
O=C(Nc1nccs1)c1nc[nH]c1C(=O)NCc1ccccc1	-	-	-	51	-	.	-
COc1cccc(-c2ccnc3[nH]n(-c4ccccc4)c(=O)c23)c1	-	-	-	-	-	-	.
O=C(CCC(=O)N1CCN(c2ccc(O)cc2)CC1)c1cccs1	-	-	-	-	-	-	.
CCOc1ccccc1N1CC(O)=C(c2nc3ccccc3s2)C1=N	-	-	-	57	-	-	58	Full FLuc ctr=58
CCSc1nnc(NC(=O)C2CSC3(C)CCC(=O)N23)s1 (stereo not drawn)	.	-	-	-	.	.	.
Cc1ccc(OCC(=O)Nc2ccc(Cl)cc2)c(-n2nc3ccccc3n2)c1	-	-	-	78	-	-	72	Full FLuc ctr=81
CCOc1ccc(C)cc1-n1nc2ccccc2n1	-	-	-	-	-	-	.
Cc1cc(C)c2c(N)c(C(=O)Nc3ccccc3Br)sc2n1	-	-	-	-	-	-	.
Cc1nnc(SCC(=O)Nc2nccs2)o1	-	-	-	-	-	-	.
COc1ccc(Cn2c(CCC(=O)Nc3ccc(CC#N)cc3)nc3cccnc32)cc1	-	-	-	-	-	-	.
CC(C)Oc1ccccc1/C=N/NC(=O)c1ccc(F)cc1	-	-	-	-	-	-	.
O=c1[nH]c(C(Cl)(Cl)Cl)nc2ccc3ccccc3c12	-	-	.	-	-	-	.
CCC(=O)OC1(C)C(=O)C=C2C=C(c3ccc(C#N)cc3)OC=C2C1=O (stereo not drawn)	-	-	-	-	-	-	.
COC(=O)c1ccc(Nc2ccc3nonc3c2[N+](=O)[O-])cc1	-	-	-	-	-	-	.
CCN(CC)CCCN(C(=O)c1ccc(OC)cc1)c1nc(-c2ccc(OC)cc2)cs1	-	-	-	50.5	-	-	40.5	Full FLuc ctr=57.7
CCN1CCN(Cc2ccc(NC(=O)c3ccc(C)c(NC(=O)c4ccno4)c3)cc2C(F)(F)F)CC1	-	-	-	63	-	-	43	Full FLuc ctr=57
COc1ccc(-c2cc3c(=O)n(CC(=O)NCCCN4CCC(N5CCCCC5)CC4)nc(C)n3n2)cc1	-	-	-	99	-	-	100	Full FLuc ctr=46
COc1ccc(NC(=O)C(=O)N/N=C/c2cc(C)n(-c3cccc(Cl)c3Cl)c2C)c(OC)c1	-	-	-	-	-	-	.
CCCCCc1cc(=O)oc2c(C(CCN3CCCCC3)c3ccc4c(c3)OCO4)c(OC)cc(OC)c12 (stereo not drawn)	-	98	?	93	-	-	49	Full FLuc ctr=65
O=C(Nc1ccccc1)Nc1cccc(C(F)(F)F)c1	-	-	-	-	-	?	.
Cc1ccc(-c2cc(C(=O)NCc3ccc4c(c3)OCO4)[nH]n2)c(O)c1C	-	-	-	-	-	-	.
